We go through 14 compounds from PubChem BioAssay (NCI).

This is part of a sample that, as a whole, favours compounds with a hit. Of some 83,000 tested, about 20% had one in any assay.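 Single-dose data. Exposure time 48 hours. Values below 10 considered active.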 Active and inactive are the calls of the source.

This test relates to HL-60(TB) leukemia. Put plainly: NCI-60 one-dose screen, 48 h (100 = growth as untreated, 0 = no growth, -100 = all killed). The settings on record: 10 µM unless noted.
As to `O=C(N/N=C/c1c[nH]c2ccccc12)Nc1ccccc1Cl`, the growth is 0.912% (active). As for `COc1ccc(OC)c(-c2cc(-c3c[nH]c4ccccc34)nc(N)c2C#N)c1`, the growth is -32.2% (active). As to `CC(C)CN1C(=O)/C(=C\C(=O)c2cc3ccccc3oc2=O)c2ccccc21`, the growth is 96.1% (inactive). With `COc1ccc(C(=O)/C=C/c2ccc(Cl)c(C(F)(F)F)c2)cc1S(N)(=O)=O` the figure was 6.1% (active). For `O=c1cc(-c2ccccc2)oc2cc(OCCCC[P+](c3ccccc3)(c3ccccc3)c3ccccc3)cc(O)c12`, the growth was -51.5% (active). The value for `CCOP(=O)(OCC)O[C@H]1CC[C@]2(C)[C@H]3CC[C@@H]4[C@@H]([C@](C)(O)CCC=C(C)C)CC[C@@]4(C)[C@]3(C)CC[C@H]2C1(C)C` was 0.463% (active); that for `Cc1ccc(-c2nc(Nc3ccc(C)c(S(N)(=O)=O)c3)c3ccccc3n2)cc1` was 89.1% (inactive).

For the compound `O=C(CNc1nc(-c2ccccc2)cs1)Nc1ccc([N+](=O)[O-])cc1Cl`, the growth was 21.9% (inactive). The value for `CC1=N/C(=C\c2ccc(N(C)C)cc2)C(=O)N1CCc1ccc(S(N)(=O)=O)cc1` was 102% (inactive); that for `O=C(COc1ccc(NC(=O)Nc2ccc(Cl)c(Cl)c2)cc1)N=Nc1c(O)[nH]c2ccccc12` was 40.1% (inactive); that for `O=C(c1ccc(Cl)cc1)C1[C@H](c2ccccc2Br)[C@@H](c2ccccc2)NC12C(=O)Nc1ccc(Cl)cc12` (some centres undefined) was 32% (inactive). In the case of `CC12CC[C@@H]3[C@]4(C)COC(c5cn[nH]c5-c5cccc(Cl)c5)O[C@@H]4CC[C@@]3(C)[C@@H]1CC(C1=CCOC1=O)O2` (some centres undefined), the growth was 22.3% (inactive). `COc1cc2oc(-c3cccc(C(=O)Nc4ccc(Cl)cc4)c3)cc(=O)c2c(OCCNC(=O)[C@H](CO)NC(=O)OC(C)(C)C)c1OC`: the growth is -32.5% (active).

In the case of `C=C1CCC2C3(C)COC(c4cccc(F)c4)OC3CCC2(C)C1CC(O)C1=CCOC1=O` (centres undefined), the growth is 66.7% (inactive).
